IMPase cell inh: qHTS Assay for Identifying the Cell-Membrane Permeable IMPase Inhibitors. CHO-M1 cells, IP1 accumulation, HTRF TR-FRET ratio. Inositol monophosphatase 1 (Rattus norvegicus), P97697. inhibition (IP1 accumulation), % at 46.1 µM. 120,000 tested, under 10 active; active = well fitted curve in the direction sought with a large enough effect in the signal ratio, not every such curve was filed as active; inconclusive = small, poorly fitted or top-dose-only effect, or a change in a side signal; inactive = no such curve, though single readings can be large or run the other way; the % refers to the signal ratio;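 also: cells stimulated with carbachol in lithium chloride buffer; higher means more IMPase inhibition seen as more IP1 and lower FRET ratio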
Target sequence (P97697 whole entry, looked up): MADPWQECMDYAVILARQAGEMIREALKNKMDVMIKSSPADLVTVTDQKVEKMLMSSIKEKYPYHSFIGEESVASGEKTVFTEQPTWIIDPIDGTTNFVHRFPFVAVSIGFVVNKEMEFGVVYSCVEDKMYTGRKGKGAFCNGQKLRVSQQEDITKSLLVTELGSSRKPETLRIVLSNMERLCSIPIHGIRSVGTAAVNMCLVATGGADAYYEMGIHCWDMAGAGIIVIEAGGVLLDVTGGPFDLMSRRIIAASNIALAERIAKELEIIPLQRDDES
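The IP-One HTRF competitive assay in carbachol-stimulated CHO-M1 cells quantifies cellular IP1. Compounds spanned up to 46 uM final, and activity is expressed as AC50 from concentration-response fits of the ratio and donor data.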
ALDH1A1 inh-1: qHTS Assay for Inhibitors of Aldehyde Dehydrogenase 1 (ALDH1A1); Aldehyde dehydrogenase 1A1 (Homo sapiens), P00352; Purified ALDH1A1, NADH fluorescence, propionaldehyde substrate; Potency, µM (highest dose often 75.3 µM), actives largely listed as inhibitors; 7.3% of 220,000 active
HPGD inh: qHTS Assay for Inhibitors of HPGD (15-Hydroxyprostaglandin Dehydrogenase) | 15-hydroxyprostaglandin dehydrogenase [NAD(+)] (Homo sapiens), P15428 | purified HPGD, NADH fluorescence kinetic, PGE2 substrate | Potency, µM, actives largely listed as inhibitors | 4.3% of 150,000 active | AID 894, 2007
Target sequence (P15428 whole entry, looked up): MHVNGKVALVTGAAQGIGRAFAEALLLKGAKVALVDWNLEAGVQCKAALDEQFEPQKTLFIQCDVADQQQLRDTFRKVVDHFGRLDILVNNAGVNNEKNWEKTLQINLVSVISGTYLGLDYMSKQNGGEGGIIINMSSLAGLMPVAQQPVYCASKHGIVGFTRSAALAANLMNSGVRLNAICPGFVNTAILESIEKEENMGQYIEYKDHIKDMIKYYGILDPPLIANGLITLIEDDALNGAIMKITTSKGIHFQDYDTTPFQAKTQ
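NADH formation kinetics: reaction with 30 uM PGE2 and 1 mM NAD+ (final), 20 nM enzyme, Tris-HCl pH 8 with Tween 20, after 15 min compound preincubation at room temperature. Fluorescence change, last versus first of five reads.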
HPGD inh cf: Confirmation qHTS Assay for Inhibitors of HPGD (15-Hydroxyprostaglandin Dehydrogenase); recombinant HPGD, NADH fluorescence, PGE2 substrate; shares compounds with HPGD inh; Potency, µM (titrated, usually from 57.1 µM), hits mostly inhibitors; 90% of 90 active; calls by dose curve
ALDH1A1 inh-2: Inhibitors of Aldehyde Dehydrogenase 1 (ALDH1A1): Followup Confirmation and Counterscreen | Potency, µM (series often up to 57.1 µM), most hits filed as inhibitors | AID 493210, 2011 | shares compounds with ALDH1A1 inh-1 | 90% of 90 active | purified ALDH1A1, NADH fluorescence, propionaldehyde/NAD+; calls by dose curve
Of the large screens only hits and unclear results are named; the others gave an inactive call (follow-up assays come after a bar, where shown). In the library only some 9% were active in any assay of this set; here they are far more common. Unless noted, calls follow the shape of the dose curve; as a rule, active = well fitted inhibition curve with a large enough effect (not every such curve was filed as active); inconclusive = small, poorly fitted or top-dose-only effect, or another doubt; inactive = no such curve, though single readings can be large or run the other way.

CC(C)C[C@H](NP(=O)(O)O[C@@H]1O[C@@H](C)[C@@H](O)[C@@H](O)[C@H]1O)C(=O)N[C@@H](Cc1c[nH]c2ccccc12)C(=O)O	none (no result: ALDH1A1 inh-1, HPGD inh)
COc1ccc(CC(=O)NC(=S)NNC(=O)COc2c(C)cccc2C)cc1	ALDH1A1 inh-1 inconclusive (no result: IMPase cell inh)
NC[C@H](CC(=O)O)c1ccc(Cl)cc1	none
COc1ccc(C=C2C(=O)N(C)C(=O)N(C)C2=O)cc1CSc1ccccn1	ALDH1A1 inh-1 3.2µM, HPGD inh 25µM
CCNC(=O)[C@@H]1O[C@@H](n2cnc3c(N)ncnc32)[C@@H](O)[C@H]1O	none (no result: ALDH1A1 inh-1, HPGD inh)
COc1ccc(/C=C2/C(=O)N(Cc3ccco3)C(=O)N(C(C)C)C2=O)cc1	ALDH1A1 inh-1 4µM, HPGD inh 22µM (no result: IMPase cell inh)
COc1ccc(C(=O)Nc2ccccc2C(=O)NC(C(=O)NCc2ccco2)C(C)C)cc1 (stereo not given)	HPGD inh inconclusive
CCC1=C(C[C@H]2NCCc3cc(OC)c(OC)cc32)C[C@H]2c3ccccc3CCN2C1	none (no result: IMPase cell inh)
O=c1[nH]c(=O)n(CCC2=CCCCC2)c(O)c1C=NCc1cccnc1	ALDH1A1 inh-1 25µM
O=C1OCc2cc(N=Nc3c(O)[nH]c(=O)[nH]c3=O)ccc21	none (no result: IMPase cell inh, HPGD inh)
C[C@H]1O[C@H](O[C@H]2[C@H](O)[C@@H](O)[C@@H](O)[C@H](O)[C@@H]2O)[C@@H](N)C[C@@H]1NC(=N)C(=O)O	ALDH1A1 inh-1 inconclusive (no result: IMPase cell inh)
COc1cc2c3cc1Oc1c(O)c(OC)cc4c1[C@@H](Cc1ccc(cc1)Oc1cc(ccc1O)C[C@H]3N(C)CC2)N(C)CC4	none (no result: IMPase cell inh)
Cc1cc(Cl)ccc1C(=O)C1CCCN(Cc2ccon2)C1 (stereo not given)	none (no result: IMPase cell inh, HPGD inh)
C/C(O)=C(/C#N)C(=O)Nc1cc(Br)ccc1Br	ALDH1A1 inh-1 inconclusive
C=C1C/C(=C/C)C(=O)O[C@@H]2CCN3CC=C(COC(=O)[C@]1(C)O)[C@@H]23	none
CC(=O)Nc1ccccc1C(=O)OCC(=O)c1ccccc1Cl	none (no result: IMPase cell inh)
CNCC/C=C\c1cccnc1	none
CC1(C)[C@@H](O)C[C@H]2[C@](C)(O)[C@@H]3CC[C@H]4[C@@H](O)[C@@]3(C[C@@H](O)[C@@]21O)C[C@@]4(C)O	none (no result: IMPase cell inh, HPGD inh)
COc1ccc(N2C(=O)CS(=O)C(c3ccccc3)C2=O)cc1 (stereo not given)	ALDH1A1 inh-1 1.1µM (no result: IMPase cell inh, HPGD inh)
CC(=O)Nc1ccccc1OP1(=O)COc2ccccc2OC1	IMPase cell inh inconclusive | HPGD inh cf inactive
Cc1ccc(N2C(=O)/C(=C/c3ccc(CN(CCC#N)S(C)(=O)=O)o3)C(=O)NC2=S)cc1	ALDH1A1 inh-1 22µM, HPGD inh 22µM
CC1C(=O)OC2CCN3CC=C(COC(=O)[C@](C)(O)[C@]1(C)O)C23 (stereo not given in full)	none (no result: IMPase cell inh)
CCN1CCN(C(=O)COc2ccc(S(=O)(=O)N(C)Cc3ccccc3)cc2)CC1	IMPase cell inh inconclusive, ALDH1A1 inh-1 inconclusive
COc1ccc(N2C(=O)CC(N3CCC(n4c(=O)[nH]c5ccccc54)CC3)C2=O)cc1 (stereo not given)	ALDH1A1 inh-1 inconclusive
CN1CCN(C(=O)COc2ccc(S(=O)(=O)N(C)Cc3ccccc3)cc2)CC1	ALDH1A1 inh-1 inconclusive, HPGD inh 14µM
CCOc1ccc(Cn2c(=O)oc3ccc(C)cc32)cc1OC	IMPase cell inh inconclusive
CC(C)N1C(=O)/C(=C/C=C/c2ccco2)C(=O)N(Cc2ccco2)C1=O	ALDH1A1 inh-1 22µM, HPGD inh 32µM
C=C[C@H]1CN2CC[C@H]1C[C@H]2c1[nH]c2ccccc2c1CCO	none
O=[N+]([O-])c1cccc2ccccc12	ALDH1A1 inh-1 inconclusive (no result: IMPase cell inh)
c1ccc(-c2ccc(C(c3ccccc3)n3ccnc3)cc2)cc1 (stereo not given)	ALDH1A1 inh-1 22µM, HPGD inh inconclusive (no result: IMPase cell inh)
O=C(Oc1ccccc1)N1CCC2(CCCN(Cc3ccccc3)C2)CC1	ALDH1A1 inh-1 inconclusive (no result: IMPase cell inh)
CCOC(=O)c1c(/N=C/C2C(=O)NC(=O)NC2=O)sc2c1CCC2	none (no result: IMPase cell inh, HPGD inh)
COc1ccc2c(c1)CCC1C2CC[C@@]2(C)C1CC[C@@H]2NCCCCCCN1C(=O)C=CC1=O (stereo not given in full)	ALDH1A1 inh-1 0.5µM (no result: IMPase cell inh) | ALDH1A1 inh-2 5µM
Cc1ccc(-c2nc(N3CCOCC3)s[n+]2-c2ccccc2)cc1	ALDH1A1 inh-1 2.5µM, HPGD inh 0.16µM (no result: IMPase cell inh) | HPGD inh cf 3.2µM
CCNCC	none (no result: IMPase cell inh)
Cc1cccc2c1=NC(=O)/C(=C/c1c(O)[nH]c(=O)[nH]c1=O)C=2	ALDH1A1 inh-1 0.5µM, HPGD inh inconclusive
CCN1C(=O)NC(=O)/C(=C/c2cc(C)n(-c3sc(C)c(C)c3C#N)c2C)C1=O	ALDH1A1 inh-1 0.2µM, HPGD inh 8.9µM (no result: IMPase cell inh)
O=c1cccc2n1CC1CC2CN2CCCCC12 (stereo not given)	none (no result: IMPase cell inh)
C=CCc1c(C)nc(C)nc1N/N=C/c1ccc(N(C)C)cc1	ALDH1A1 inh-1 inconclusive, HPGD inh inconclusive
